In the supplement of paper PMC13380429:

Test system: Vero E6 infected with SARS-CoV-2
Test: inhibition of SARS-CoV-2 cytopathic effect; higher = more antiviral protection, active = above 15
Details: 48 h

Measured: inhibition of SARS-CoV-2 cytopathic effect

CC1=C(C)C(=O)C(C(CCCCCC(=O)O)c2ccccc2)=C(C)C1=O (stereo not given) [seratrodast]
inactive: 1 nM -0.6% | 8.33 nM -1.68% | 100 nM 1.92% | 833.33 nM 2.24% | 10000 nM 1.24%

CCCOCCn1c(=O)c(N2CCN(CCO)CC2)nc2cnc(-c3ccc(OC)nc3)cc21
inactive: 1 nM 0.37% | 8.33 nM 0.25% | 100 nM -0.91% | 833.33 nM -1.66% | 10000 nM -1.9%

CC(=O)NC1CCSC1=O (stereo not given) [citiolone]
inactive: 1 nM 3.06% | 8.33 nM -0.41% | 100 nM -6.39% | 833.33 nM -4.01% | 10000 nM 2.58%

CCCCCCCC/C=C\CCCCCCCC(=O)N[C@@H](CO)Cc1ccc(O)cc1
inactive: 1 nM 0.56% | 8.33 nM -0.46% | 100 nM 1.38% | 833.33 nM 1.23% | 10000 nM -2.65%

O[C@H]1CC[C@H](Nc2nc(-c3ccccc3)nc3[nH]ccc23)CC1
inactive: 1 nM -1.91% | 8.33 nM -3.12% | 100 nM -4.27% | 833.33 nM -1.49% | 10000 nM -0.8%

CC(C)=CCC[C@](C)(O[C@@H]1O[C@H](CO)[C@@H](O)[C@H](O)[C@H]1O)[C@H]1CC[C@]2(C)[C@@H]1[C@H](O)C[C@@H]1[C@@]3(C)CC[C@H](O)C(C)(C)[C@@H]3CC[C@]12C [ginsenoside-C-K]
inactive: 1 nM 3.53% | 8.33 nM 3.09% | 100 nM 3.64% | 833.33 nM -0.21% | 10000 nM 2.52%

Cc1ccc2c(c1CCC(=O)O)CC[C@@H](NS(=O)(=O)c1ccc(Cl)cc1)C2 [terutroban]
inactive: 1 nM -4.39% | 8.33 nM -2.46% | 100 nM -5.1% | 833.33 nM -1.42% | 10000 nM 0.09%

NC[C@H]1O[C@H](O[C@H]2[C@H](O)[C@@H](O[C@H]3O[C@H](CO)[C@@H](O)[C@H](N)[C@H]3O)[C@H](N)C[C@@H]2N)[C@H](N)[C@@H](O)[C@@H]1O [bekanamycin]
inactive: 1 nM -0.6% | 8.33 nM -0.02% | 100 nM -0.32% | 833.33 nM 0% | 10000 nM -1.85%

COc1cc(N)c(Cl)cc1C(=O)OCCN1CCCCC1
inactive: 1 nM 2.34% | 8.33 nM 2.09% | 100 nM 1.8% | 833.33 nM 1.01% | 10000 nM 2.59%

Cn1ccnc1S [methimazole]
inactive: 1 nM 0.07% | 8.33 nM 2.09% | 100 nM 0.26% | 833.33 nM 0.56% | 10000 nM 0.22%

C=C(c1ccccc1OCc1cccc(Cl)c1)n1ccnc1 [croconazole]
inactive: 1 nM -1.55% | 8.33 nM -2.51% | 100 nM 0.21% | 833.33 nM 2.28% | 10000 nM -1.36%

NCCCC[C@H](NC(=O)[C@@H]1CCCN1C(=O)[C@@H]1CSSC[C@H](N)C(=O)N[C@@H](Cc2ccc(O)cc2)C(=O)N[C@@H](Cc2ccccc2)C(=O)N[C@@H](CCC(N)=O)C(=O)N[C@@H](CC(N)=O)C(=O)N1)C(=O)NCC(N)=O [lypressin]
inactive: 1 nM 0.07% | 8.33 nM 1.59% | 100 nM 3.33% | 833.33 nM 1.65% | 10000 nM 0.67%

CNC(=O)c1ccccc1Nc1cc(Nc2ccc(N3CCOCC3)cc2OC)ncc1C(F)(F)F
inactive: 1 nM 0.1% | 8.33 nM -1.1% | 100 nM -2.99% | 833.33 nM -4.38% | 10000 nM -3.64%

O=C(O)CC/C=C\C[C@@H]1CO[C@H](c2ccccc2Cl)O[C@@H]1c1ccccc1O (racemic)
inactive: 1 nM 0.52% | 8.33 nM 1% | 100 nM -2.37% | 833.33 nM 0.59% | 10000 nM -2.08%

NC1=NCC2c3ccccc3Cc3ccccc3N12 (stereo not given) [epinastine]
inactive: 1 nM -1.87% | 8.33 nM -1.14% | 100 nM 0.71% | 833.33 nM 7.29% | 10000 nM 1.93%

CC(=O)N[C@H]1[C@@H](O)[C@H](O)[C@@H](CO)O[C@@H]1O [N-acetylmannosamine]
inactive: 1 nM 0.48% | 8.33 nM -0.18% | 100 nM -0.61% | 833.33 nM -1.2% | 10000 nM 1.32%

O=C(NCCCN1CCOCC1)c1cnn2c(-c3ccccc3)cc(-c3ccccc3)nc12 [reversan]
inactive: 1 nM 12.1% | 8.33 nM 0.65% | 100 nM 1.42% | 833.33 nM 0.17% | 10000 nM -6.41%

C[C@H](N)Cn1ccc2cc(F)c(Cl)cc21
inactive: 1 nM 1.25% | 8.33 nM 4.09% | 100 nM 1.91% | 833.33 nM -2.16% | 10000 nM -0.64%

Cc1ccc(-c2nn(C(C)(C)CNC(=O)c3ncccc3C)c3ncnc(N)c23)cc1 [WEHI-345-analog]
inactive: 1 nM 0.48% | 8.33 nM 1.39% | 100 nM -0.26% | 833.33 nM 0.47% | 10000 nM -2.28%

O=C(O)c1cn(-c2ccc(F)cc2)c2cc(N3CCNCC3)c(F)cc2c1=O [sarafloxacin]
inactive: 1 nM -2.73% | 8.33 nM -5.26% | 100 nM -3.5% | 833.33 nM -5.86% | 10000 nM -4.93%

C=CCN1CC[C@]23c4c5ccc(O)c4O[C@H]2C(=O)CC[C@@]3(O)[C@H]1C5
inactive: 1 nM -1.98% | 8.33 nM 1.85% | 100 nM 1.15% | 833.33 nM 3.34% | 10000 nM 0.28%

Cc1ccc(S(=O)(=O)n2c(N)nc3ccccc32)cc1
inactive: 1 nM -0.51% | 8.33 nM -0.92% | 100 nM -2.91% | 833.33 nM -2.7% | 10000 nM -0.17%

Cc1csc(-c2nnc(Nc3ccc(Oc4ncccc4-c4ccnc(N)n4)cc3)c3ccccc23)c1
inactive: 1 nM -1.03% | 8.33 nM -3.23% | 100 nM -5.41% | 833.33 nM -4.07% | 10000 nM -4.59%

O=c1c(O)c(-c2cc(O)c(O)c(O)c2)oc2cc(O)cc(O)c12 [myricetin]
inactive: 1 nM -0.44% | 8.33 nM 0.2% | 100 nM 3.15% | 833.33 nM 5.8% | 10000 nM 0.05%

c1ccc([C@@H]2C[C@H]2NC2CCNCC2)cc1
inactive: 1 nM -2.71% | 8.33 nM 1.14% | 100 nM 0.53% | 833.33 nM 1.44% | 10000 nM -2.6%

Nc1nc2[nH]cnc2c(=S)[nH]1 [thioguanine]
inactive: 1 nM -0.56% | 8.33 nM -0.26% | 100 nM 1.4% | 833.33 nM 2.65% | 10000 nM 5.44%

O=C1NCCN1c1ncc([N+](=O)[O-])s1 [niridazole]
inactive: 1 nM 0.2% | 8.33 nM -2.07% | 100 nM -4.84% | 833.33 nM -1.39% | 10000 nM -4.56%

COc1ccc(S(=O)(=O)Nc2nc(-c3cccc([N+](=O)[O-])c3)cs2)cc1OC
inactive: 1 nM 2.08% | 8.33 nM 4.04% | 100 nM 7.06% | 833.33 nM 0.79% | 10000 nM -3.82%

C[C@H](NCc1ccc(OCc2ccccc2F)cc1)C(N)=O [priralfinamide]
inactive: 1 nM -0.13% | 8.33 nM 7.24% | 100 nM 6.27% | 833.33 nM 0.58% | 10000 nM -1.48%

C[C@@]12C[C@@]3(O)O[C@@H](O1)[C@]1(COC(=O)c4ccccc4)[C@H]3C[C@@]12O[C@@H]1O[C@H](CO)[C@@H](O)[C@H](O)[C@H]1O [paeoniflorin]
inactive: 1 nM -0.01% | 8.33 nM 0.45% | 100 nM 0.1% | 833.33 nM 0.8% | 10000 nM 0.46%

C[C@@H]1C[C@H]2[C@@H]3C[C@H](F)C4=CC(=O)C=C[C@]4(C)[C@@]3(F)[C@@H](O)C[C@]2(C)[C@@]1(O)C(=O)CO [flumethasone]
inactive: 1 nM 0.24% | 8.33 nM -0.72% | 100 nM 1.45% | 833.33 nM 0.62% | 10000 nM 0.56%

COC(=O)CCC(=O)CN [methyl-aminolevulinate]
inactive: 1 nM 2.97% | 8.33 nM 2.46% | 100 nM 1.49% | 833.33 nM 3.55% | 10000 nM 5.12%

Nc1nc(=O)n([C@H]2C[C@H](O)[C@@H](CO)O2)cc1F [fdcyd]
inactive: 1 nM 0.4% | 8.33 nM 0.55% | 100 nM -0.04% | 833.33 nM 8.53% | 10000 nM -2.15%

COc1cc(C)nc(-n2nc(C)cc2OC)n1 [epirizole]
inactive: 1 nM 1.56% | 8.33 nM 3.82% | 100 nM -0.67% | 833.33 nM 0.65% | 10000 nM -2.64%

O=C(COc1ccc(Cl)cc1)N1CCN(Cc2ccc3c(c2)OCO3)CC1 [fipexide]
inactive: 1 nM -0.21% | 8.33 nM 0.95% | 100 nM 1.92% | 833.33 nM 1.62% | 10000 nM 0.49%

CC(C)[C@]12O[C@H]1[C@@H]1O[C@]13[C@]1(O[C@H]1C[C@H]1C4=C(CC[C@@]13C)C(=O)OC4)[C@@H]2O [triptolide]
inactive: 1 nM -1.16% | 8.33 nM -2.32% | 100 nM -12.1% | 833.33 nM -9.06% | 10000 nM -8.11%

N#Cc1nn(-c2c(Cl)cc(C(F)(F)F)cc2Cl)c(N)c1[S+]([O-])C(F)(F)F (stereo not given) [fipronil]
inactive: 1 nM 0.34% | 8.33 nM 3.14% | 100 nM 1.21% | 833.33 nM 3.8% | 10000 nM 3.66%

COc1cc(OC)cc(C(=O)NNC(=O)Nc2cccc3ccccc23)c1
inactive: 1 nM 0.29% | 8.33 nM -2.09% | 100 nM -1.74% | 833.33 nM 2.71% | 10000 nM -1.92%
